ClpP mod: qHTS Assay for Activators of ClpP; ATP-dependent Clp protease proteolytic subunit (Bacillus subtilis (strain 168)), P80244; purified B. subtilis ClpP, FRET peptide cleavage, 20 min; Potency, µM (titrated, usually from 57.5 µM), for inactives: at the highest dose activity change, negative = active; hit rate 1.9% among 340,000; active = well fitted falling curve with a large enough effect; inconclusive = small, poorly fitted or top-dose-only effect; inactive = no such curve, though single readings can be large or run the other way; also: potency is read from the fitted curve at half-maximal effect; the source files actives as falling curves though it sought activators and does not explain the sign; nearly all actives have a fitted effect of over 65% in size
Target sequence (P80244 whole entry, looked up): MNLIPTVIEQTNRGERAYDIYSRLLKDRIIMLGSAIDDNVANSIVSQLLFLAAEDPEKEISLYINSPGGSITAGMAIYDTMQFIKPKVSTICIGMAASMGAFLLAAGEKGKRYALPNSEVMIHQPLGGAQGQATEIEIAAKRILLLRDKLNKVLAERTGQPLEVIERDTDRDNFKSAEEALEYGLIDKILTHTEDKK
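FRET quenching reversal measured ClpP activation: 10 microg/mL B. subtilis ClpP at pH 8 with the FRET-FV decapeptide, read at 430 nm after 320 nm excitation. The 20-min minus 0-min signal was scaled between DMSO/no-enzyme wells and ADEP (5.8 microM final).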
D3 ag: agonists of human D3 dopamine receptor; P35462; D3R DiscoveRx beta-arrestin cells, luminescence, 90 min; AID 652048; max activation, %; hit rate 0.58% among 410,000; in the data active = max activation above about 30%; also: 0% is about no effect
Target sequence (P35462 whole entry, looked up): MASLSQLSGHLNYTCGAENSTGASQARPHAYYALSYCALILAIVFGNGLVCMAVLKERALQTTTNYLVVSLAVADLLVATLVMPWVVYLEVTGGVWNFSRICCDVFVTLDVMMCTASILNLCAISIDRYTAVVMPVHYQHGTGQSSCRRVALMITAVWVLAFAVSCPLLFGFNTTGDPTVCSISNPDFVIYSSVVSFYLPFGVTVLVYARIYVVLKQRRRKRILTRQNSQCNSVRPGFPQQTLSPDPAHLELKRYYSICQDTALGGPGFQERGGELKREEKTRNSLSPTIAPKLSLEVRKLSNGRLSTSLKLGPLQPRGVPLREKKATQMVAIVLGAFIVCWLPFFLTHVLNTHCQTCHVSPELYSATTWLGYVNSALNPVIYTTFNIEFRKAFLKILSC
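Agonist mode: compounds and dopamine controls were applied to plated cells for 90 min at 37 degrees C after an overnight attachment at 1500 cells/well. Luminescent read-out followed 30 - 60 minutes at room temperature with DiscoveRx detection reagent.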
TDP1 cell noCPT: qHTS for Inhibitors of human tyrosyl-DNA phosphodiesterase 1 (TDP1): qHTS in cells in absence of CPT | DT40 Tdp1-/- hTDP1 cells, no CPT, ATP luminescence, 48 h | Potency, µM (series often up to 46.2 µM), for inactives: at the top dose activity change, negative = growth inhibition, actives largely listed as inhibitors | hit rate 15% among 420,000; also: potency is read from the fitted curve at half-maximal effect; % is scaled to controls: 0 for no effect and ±100 for the full control effect; nearly all actives have a fitted effect of over 55% in size
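Chicken DT40 Tdp1-/- cells stably complemented with human TDP1 were seeded at 400 cells/well with DMSO in place of 20 nM camptothecin. After compound pinning, cells grew at least 48 hr at 37 °C; viability read by CellTiter-Glo luminescence.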
IL1B secr inh: inflammasome signaling inhibition, IL-1 beta readout. THP-1 LPS/ATP IL-1B secretion, AlphaLISA, 16 h; stronger effect = lower value. activity change, % at 57.5 µM. hit rate 4.7% among 360,000; in the data active = activity change below about -50%; inconclusive = mostly about -30% to -49%; also: % is scaled to controls: 0 for no effect and ±100 for the full control effect
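THP-1 cells pretreated 1 hr with compounds (up to 57.5 uM final), then stimulated with LPS (250 ng/mL final) plus ATP (1.25 mM final); secreted IL-1B measured by AlphaLISA after 16 hr, decreased signal indicating inhibition.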
TDP1 cell CPT: DT40-hTDP1 cell growth loss with CPT | chicken DT40 Tdp1-/-;hTDP1 cells + 20 nM CPT, ATP luminescence, 48 h | Potency, µM (titrated, usually from 46.2 µM), inactives show top-dose activity change, negative = growth inhibition, hits mostly inhibitors | hit rate 12% among 420,000; also: potency is read from the fitted curve at half-maximal effect; % is scaled to controls: 0 for no effect and ±100 for the full control effect; nearly all actives have a fitted effect of over 55% in size
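Cell growth measured by CellTiter-Glo luminescence after a minimum 48 h, 37 C compound exposure with 20 nM CPT in Tdp1-knockout DT40 cells stably expressing hTDP1, seeded 400/well; qHTS titration format.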
DRD3 antagonist: blocks the human D3 dopamine receptor; P35462; AID 652054; max response, negative = inhibition, %; hit rate 2.5% among 360,000; D3R cells, DiscoveRx beta-arrestin luminescence, antagonist mode; stronger effect = lower value; in the data active = max response below about -50%; inconclusive = no clear call, values can overlap the other calls; also: % is scaled to controls: 0 for no effect and ±100 for the full control effect
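Cells expressing the human receptor were seeded at 1500 cells/well, incubated overnight at 37 degrees C in 5% CO2, then exposed to library compounds with dopamine controls for 90 minutes at 37 degrees C before luminescent detection.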
The depositor's hits bear a star; ! = repeats disagree. The list is not random: actives were taken first. Their share in the collection is about 21%. Unless noted, calls follow the shape of the dose curve; as a rule, active = well fitted inhibition curve with a large enough effect; inconclusive = small, poorly fitted or top-dose-only effect; inactive = flat fitted curve, though single readings scatter.

For C=CCNC(=O)CSc1ncc2c(n1)-c1c(csc1SC)CC2 the results were ClpP mod 32µM*, D3 ag -27, TDP1 cell noCPT inconclusive, IL1B secr inh -10, TDP1 cell CPT -28% and DRD3 antagonist -10.
Screening CCOc1ccc(N(CC(=O)NCCSc2ccccn2)S(=O)(=O)c2ccc(Cl)cc2)cc1 returned D3 ag -20, TDP1 cell noCPT inconclusive, IL1B secr inh 5, TDP1 cell CPT inconclusive and DRD3 antagonist -3.
Screening O=C(N/N=C/c1ccc([N+](=O)[O-])o1)c1cc2c(ccc3ccccc32)o1 returned ClpP mod -2%, D3 ag 4, TDP1 cell noCPT inconclusive, IL1B secr inh -13, TDP1 cell CPT 10µM* and DRD3 antagonist 6.
COc1ccc(-c2cc(C)no2)cc1S(=O)(=O)Nc1c(C)cc(C)cc1C was read as ClpP mod 0%, D3 ag -9, TDP1 cell noCPT 21µM* and TDP1 cell CPT inconclusive.
Screening CCCCNC(=O)C1(C)CCCCN1C(=O)c1oc2ccccc2c1C (centres undefined) returned ClpP mod 0%, D3 ag -3, TDP1 cell noCPT 10µM*, IL1B secr inh 21, TDP1 cell CPT 15µM* and DRD3 antagonist 8.
COc1cc(/C=C2\Oc3cc(O)ccc3C2=O)ccc1O was read as ClpP mod -2%, D3 ag -4, TDP1 cell noCPT inconclusive, IL1B secr inh -2, TDP1 cell CPT -25% and DRD3 antagonist 0.
For CCCc1ccc2oc(C(=O)N(C)CCn3ccnc3C)c(C)c2c1 the results were ClpP mod 1%, D3 ag -2, TDP1 cell noCPT 13µM*, IL1B secr inh 9, TDP1 cell CPT 21µM* and DRD3 antagonist -23.
`Cc1ccc(CCNC(=O)c2ccc3c(c2)N(Cc2ccccc2F)C(=O)c2ccccc2S3=O)cc1` (centres undefined) gave ClpP mod 0%, D3 ag 3, TDP1 cell noCPT inconclusive and TDP1 cell CPT inconclusive.
Screening Cc1cccc(NC(=O)c2ccc3c(Cl)c4c(nc3c2)CCCC4)n1 returned ClpP mod 102%, D3 ag 2, TDP1 cell noCPT 21µM*, IL1B secr inh -22, TDP1 cell CPT inconclusive and DRD3 antagonist 56.
`O=C1CC(c2ccc3c(c2)OCCO3)Oc2ccc([N+](=O)[O-])cc21` (centres undefined) gave ClpP mod -1%, D3 ag -8, TDP1 cell noCPT 16µM*, IL1B secr inh -69*, TDP1 cell CPT inconclusive and DRD3 antagonist inconclusive.
`O=C(O)c1ccc(S(=O)(=O)N(Cl)Cl)cc1` gave D3 ag -11, TDP1 cell noCPT 1% and TDP1 cell CPT -1%.
`CC(OC(=O)c1cccc(-n2cnnn2)c1)C(=O)NC1(C#N)CCCCC1` (centres undefined) gave ClpP mod 0%, D3 ag 0, TDP1 cell noCPT 6%, IL1B secr inh 4, TDP1 cell CPT 0% and DRD3 antagonist 1.
CCOC(=O)[C@@H]1[C@H]2COc3ccc(Br)cc3[C@H]2N2C(=O)N(c3ccc(Cl)cc3)C(=O)[C@]12C was read as ClpP mod 0%, D3 ag 5, TDP1 cell noCPT 9.2µM*, IL1B secr inh -3, TDP1 cell CPT inconclusive and DRD3 antagonist 0.
Screening COc1ccc(CNC(=O)C[C@H]2C(=O)N(C3CCCCC3)C[C@@H]2Cc2ccccc2)cc1 returned ClpP mod 2%, D3 ag 20, TDP1 cell noCPT -25%, IL1B secr inh 10, TDP1 cell CPT inconclusive and DRD3 antagonist 8.
COc1ccc(S(=O)(=O)N2CCOCC2)cc1NC(=O)CSc1nnc(C2CC2)n1N was read as ClpP mod 2%, D3 ag -5, TDP1 cell noCPT -3%, IL1B secr inh -7, TDP1 cell CPT -6% and DRD3 antagonist 2.
For Cc1ccc(NC(=O)C(=O)NCC(c2ccc3c(c2)OCO3)N2CCN(C)CC2)c(C)c1 (centres undefined) the results were ClpP mod -2%, D3 ag -4, TDP1 cell noCPT inconclusive and TDP1 cell CPT inconclusive.
C/C(=N\O)c1ccc2c3c([nH]c2c1)CCCC3 was read as ClpP mod 16µM*, D3 ag -10, TDP1 cell noCPT inconclusive, IL1B secr inh -17, TDP1 cell CPT inconclusive and DRD3 antagonist -6.
For O=C(Cn1nc(C(F)(F)F)c2c1CCCC2)Nc1ccc(Br)cc1 the results were ClpP mod -3%, D3 ag -18, TDP1 cell noCPT inconclusive and TDP1 cell CPT inconclusive.
`O=C(Nc1cccc(S(=O)(=O)Nc2ccccc2Cl)c1)c1ccc(Cl)nc1` gave ClpP mod -1%, D3 ag 6, TDP1 cell noCPT 15µM*, IL1B secr inh 7, TDP1 cell CPT 12µM* and DRD3 antagonist 15.
`CC(/C=N/NC(=O)NC1CCCCC1)=C\c1ccccc1` gave D3 ag 4, TDP1 cell noCPT 21µM*, IL1B secr inh inconclusive, TDP1 cell CPT 21µM* and DRD3 antagonist 0.
O=C(NCc1cc(Cl)cc(Cl)c1)c1ccc2nc([C@H]3C[C@H](O)[C@@H](CO)O3)[nH]c2c1 was read as ClpP mod -3%, D3 ag 4, TDP1 cell noCPT -5%, IL1B secr inh -2, TDP1 cell CPT -2% and DRD3 antagonist 24.
`Oc1ccc(-c2cn3cc(C(F)(F)F)ccc3n2)cc1` gave ClpP mod 28µM*, D3 ag -10, TDP1 cell noCPT inconclusive, IL1B secr inh -14, TDP1 cell CPT inconclusive and DRD3 antagonist -26.
Screening CCOc1ccc(S(=O)(=O)N2CCCCC2)c2ccccc12 returned ClpP mod -5%, D3 ag -2, TDP1 cell noCPT 21µM*, IL1B secr inh 12, TDP1 cell CPT 18µM* and DRD3 antagonist 0.
CN(CC(=O)Nc1ccc(Cl)c(C(F)(F)F)c1)C(=O)c1cnccn1 was read as ClpP mod 0%, D3 ag -10, TDP1 cell noCPT inconclusive, IL1B secr inh -24, TDP1 cell CPT inconclusive and DRD3 antagonist -3.
Cc1ccc(-c2nnn(CC(=O)N(c3ccc(F)cc3)C(C(=O)NC(C)(C)C)c3ccco3)n2)o1 (centres undefined) was read as ClpP mod 0%, D3 ag 5, TDP1 cell noCPT inconclusive, IL1B secr inh 21, TDP1 cell CPT -3% and DRD3 antagonist 30.
CCCc1cc(NCC2CCCO2)n2c(nc3ccccc32)c1C#N (centres undefined) was read as ClpP mod 22%, D3 ag 1, TDP1 cell noCPT 23µM*, IL1B secr inh -4, TDP1 cell CPT 18µM* and DRD3 antagonist -15.

Screens: PubChem, National Center for Advancing Translational Sciences (NCATS)
